Measured values taken from PubChem BioAssay AID463173 (ICCB-Longwood Screening Facility, Harvard Medical School, 2010).
Hit rate of the full screen: of about 52,000 compounds, about 4,300 (8.3%) were called active. The entries come from a sample that favours actives as a whole. A number with no mark means an inactive call. Cut-off read from the data, not from the text of the source: active = survival mostly below about 52% (no sharp cut-off); inactive = mostly above about 56%.

Test system: DeltatarO mutant
Experiment: growth inhibition of S. aureus wild type versus tarO mutant, primary screen, teichoic acid synthesis inhibitors, RN4220, OD600 (AID 463173)
Settings: OD600, 18 h, hits give low values, screened at 18.75 µg/mL (by protocol)

SMILES	survival
CCCN(C(=O)CCc1nc(-c2ccc(C)cc2)no1)c1ccc(OCC)cc1	-4% (active)
CCC(=O)N1c2ccccc2CC1C(=O)NCc1ccc(CC)cc1 (stereo not drawn)	100%
CCOc1ccc(C=Nc2ccc3c(c2)ncn3C)cc1	96%
COCCNC(=O)CSc1c2c(nc3cc(Cl)ccc13)CCCC2	71%
CCc1ccc(-c2nc(CS(=O)CC(=O)NCCc3ccc(C)cc3)c(C)o2)cc1 (stereo not drawn)	89%
CCC(=O)N1c2ccccc2CC1C(=O)N1CCN(c2cccc(Cl)c2)CC1 (stereo not drawn)	77%
Cc1c(Cl)cccc1NS(=O)(=O)c1ccc(NS(=O)(=O)c2ccc3c(c2)OCCO3)cc1	13% (active)
CC(NC(=O)C1CCN(c2nc3ccccc3nc2C(F)(F)F)CC1)c1ccccc1 (stereo not drawn)	37% (active)
Cc1cccc(-n2ncc3c(N4CCCC(C)C4)ncnc32)c1 (stereo not drawn)	84%
O=C(NC1CCCCC1)c1ccc2c(c1)N(Cc1cccc(Cl)c1)C(=O)c1ccccc1S2=O (stereo not drawn)	101%
COc1ccc(C(=O)N(Cc2ccco2)Cc2ccco2)cc1	58%
COC(=O)c1ccc([C@H]2Nc3ccc(S(=O)(=O)Nc4ccc(C)cc4)cc3[C@H]3C=CC[C@H]32)cc1	60%
CCOC(=O)N1CCC(NC(=O)c2cnn(-c3ccccc3)c2C2CCN(C(=O)OC(C)(C)C)CC2)CC1	117%
COc1ccc(CNC(=O)c2cccc(-n3cnc4cccnc43)c2C)cc1	90%
Cc1ccc2oc(-c3cccc(NC(=O)Cc4ccc(Cl)cc4)c3)nc2c1	72%
COc1cc(-c2nc(-c3cccc(Cl)c3)c(-c3ccccc3)[nH]2)cc(OC)c1OC	126%
COc1cccc(-c2noc(-c3cc(C(C)C)[nH]n3)n2)c1OC	73%
Cc1ccc(NC(=O)C2=CC(c3cccs3)=NS(=O)(=O)N2C)cc1	83%
Cc1ccc(-n2ncc3c(NCc4ccccc4)ncnc32)cc1C	70%
COc1ccc(C(=O)Nc2cc(-c3nc4ccccc4s3)ccc2OC)cc1	19% (active)
CN(C)c1ccc(NC(=O)Cn2c(SCc3ccc(F)cc3)nc3ccncc32)cc1	72%
COc1cc(C2c3c(oc4ccc(C)cc4c3=O)C(=O)N2Cc2ccccc2)ccc1O (stereo not drawn)	113%
Cc1cc(-c2ccccc2)n2nc(-c3ccccc3)cc2n1	-3% (active)
COc1cccc(NC(=O)CSc2nc(=O)n(Cc3ccco3)c3c2CCC3)c1	90%
Cc1n[nH]c(C)c1S(=O)(=O)N(CC(=O)NCc1ccccc1Cl)c1ccc(C(C)C)cc1	52%
FC(F)(F)COc1nc(OCC(F)(F)F)nc(N(c2ccccc2)c2ccccc2)n1	71%
CCOC(=O)c1ccc(NC(=O)NCCOCCn2c(=O)oc3ccccc32)cc1	77%
CNS(=O)(=O)c1cn(CC(=O)N2CCN(c3ccc(C(C)=O)cc3)CC2)cc1S(=O)(=O)NC	37% (active)
